High-throughput results deposited in PubChem by several laboratories.
GRIN3A LBD mod: binders of NR3A ligand-binding domain, primary screen, biophysical, differential scanning fluorimetry, uHTS | 340,000 compounds, 2.5% hits | Tm shift relative to glycine control, % at 25 µM | AID 1259313, 2017 | NR3A LBD differential scanning fluorimetry, Tm shift; 0% = protein alone, 100% = glycine-bound protein;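 active = melting temperature shift of at least 10% of the positive control shift, at one fixed dose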
FAS-TE inh: FAS thioesterase domain inhibitors, primary screen, biochemical, fluorescence intensity, uHTS | Fatty acid synthase (Homo sapiens), P49327 | recombinant FAS-TE, OMFH fluorogenic substrate, fluorescence endpoint | inhibition, % at 15 µM | 360,000 compounds, 0.67% hits;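 active = compounds whose normalised, plate-corrected inhibition of enzyme fluorescence in the single-dose primary screen is 50% or more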;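 note: 0% = DMSO with enzyme and 100% = substrate without enzyme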
Myeloid diff 2: induction of myeloid progenitor differentiation, primary screen, cell-based, flow cytometry, MLPCN library | ER-HoxA9 myeloid progenitors, lysozyme-GFP differentiation | calls only at 10 µM | 360,000 compounds, 1% hits;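 active = normalized GFP-positive differentiation at or above the plate's own cutoff, the solvent-only control mean plus 3 SD; inconclusive = no clear call, values can overlap the other calls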;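 note: cells exposed to compound for four days before flow analysis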
MPTP inh: mitochondrial permeability transition pore inhibitors, primary screen, biochemical, isolated mouse mitochondria, absorbance. Ca2+ swelling absorbance, 30 min. inhibition, % at 10 µM. 360,000 compounds, 1.4% hits. AID 602449, 2012;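 active = inhibition of 50% or more, scaled per plate between neutral and stimulator controls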;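 note: 0% = DMSO wells given calcium and 100% = 1 mM EGTA wells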
rCAG binder: binders of r(CAG) RNA repeats, primary screen, biochemical, fluorescence | r(CAG) RNA repeat, TO-PRO-1 dye displacement fluorescence | inhibition, % at 3 µM | 370,000 compounds, 1.3% hits | AID 651821, 2012;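 active = inhibition above the plate cutoff, the mean of all test compounds on that plate plus 3 SD, cut at about 35% in these data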;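 note: 0% = DMSO alone and 100% = 100 µM mitoxantrone as full dye displacement; higher means more dye released from RNA so lower well fluorescence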
Rh123 counter: fluorescence retest of MPTP screen hits in isolated mitochondria, single concentration. 5,000 compounds, 78% hits. AID 624504, 2012. shares compounds with MPTP inh. inhibition, % at 10 µM. membrane potential, Rhodamine 123 fluorescence; in the data active = inhibition above about 22%;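 note: 0% = DMSO vehicle and 100% = positive control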
MPTP abs DR: mitochondrial permeability transition pore inhibitors, dose response, biochemical, absorbance, uHTS hits | shares compounds with MPTP inh | isolated mitochondria swelling | IC50, µM | 780 compounds, 58% hits | AID 651561, 2012; in the data active = IC50 below about 20 µM
MPTP counter DR: fluorescent counter-screen in isolated mitochondria, dose response, counter-screen for MPTP inhibitor project, biochemical, fluorescence, uHTS hits; isolated mitochondria counterscreen, fluorescence read-out; 780 compounds, 49% hits; IC50, µM; shares compounds with MPTP inh; in the data active = IC50 below about 80 µM
* = called active by the depositor; i = inactive; ? = inconclusive; · = no result shown. In the library only some 5.7% were active in any assay of this set; here they are far more common.

SMILES	GRIN3A LBD mod	FAS-TE inh	Myeloid diff 2	MPTP inh	rCAG binder	Rh123 counter	others
O=C(CN1c2ccccc2Sc2ccccc21)NNC(=O)Nc1ccc(Cl)c(Cl)c1	15.8*	23.5	i	51.9*	4.0	22.4*
COC(=O)[C@]12C[C@H](CC(=O)N3CCSCC3)C(=O)N(Cc3ccc4c(c3)OCO4)C1=C[C@H](COCc1ccccc1)O[C@@H]2C	·	·	·	·	4.4	·
Cc1ccc([N+](=O)[O-])cc1Nc1nc(N2CCCC2)nc(N2CCCC2)n1	0.5	7.7	i	0.8	0.7	·
COc1cccc(N2CCN(c3ncnc4c3[nH]c3ccc(F)cc34)CC2C)c1 (centres undefined)	5.5	19.5	?	99.6*	5.9	92.7*
Cc1nc2ccccc2n1Cc1ccccc1Br	-1.2	-3.6	i	73.1*	-0.2	80.9*
CN1CCN(S(=O)(=O)c2ccc(NC(=O)c3ccc(F)cc3Cl)cc2)CC1	0.7	0.7	i	-1.7	-3.4	·
CCN(CC)CCCN=Cc1c(O)n(Cc2ccccc2)c(=O)c2ccccc12	0.8	-2.5	i	78.6*	-0.5	-18.5	MPTP abs DR=11.8*;MPTP counter DR=>80
COCCNc1nc2c(c(=O)n(C)c(=O)n2C)n1Cc1cccc(C(F)(F)F)c1	-1.7	-1.3	·	82.3*	-2.8	70.6*
O=[N+]([O-])c1ccc(N/N=C/c2sc(N3CCOCC3)nc2-c2ccccc2)c(S(=O)(=O)Nc2ccccc2Cl)c1	6.6	12.0	i	91.1*	6.3	65.1*
COc1ccc(C(=O)Nc2ccc(S(=O)(=O)N3CCN(C)CC3)cc2)cc1[N+](=O)[O-]	8.2	1.5	i	0.5	5.9	·
COc1ccc(N/N=C/c2c(C(=O)O)ccc3ccccc23)cc1	2.9	16.3	i	82.3*	22.2	51.7*
COc1ccc(-n2c(SCC(=O)c3ccc4ccccc4c3)nnc2-c2ccccc2)cc1	·	·	·	·	11.7	·
O=C(O)C1CCCCN1c1ccccc1[N+](=O)[O-] (centres undefined)	·	-3.6	i	0.9	2.2	·
Cc1cccc(N2CCN(C(=O)CSCc3c(C)noc3C)CC2)c1C	-1.3	5.8	i	89.6*	·	74.7*
O=C(NC(Nc1nc2ccc([N+](=O)[O-])cc2s1)(C(F)(F)F)C(F)(F)F)c1ccccc1Cl	13.0*	22.9	?	92.5*	21.3	91.7*
COc1ccc2cc(C(=O)/C=C/c3cc(OC)c(O)c(OC)c3)ccc2c1	8.9	1.2	i	2.2	24.4	·
O=C(CSc1ccc(Cl)cc1)Nc1cccc(-c2nnc(-c3ccco3)o2)c1	10.7*	2.1	i	69.9*	7.5	59.0*
CCc1[nH]nc(C(=O)N/N=C/c2ccncc2)c1C	-3.1	-5.9	i	-0.9	-1.9	·
O=C(Nc1ccc(Cl)cc1)Nc1cnccn1	-23.2	-3.2	i	53.2*	2.5	70.0*
CN(c1ccccc1)S(=O)(=O)c1cccc(NC(=O)Nc2ccc(Cl)cc2C#N)c1	-2.6	1.1	i	71.3*	3.8	86.3*
O=c1[nH]c(CSc2nc3ccccc3[nH]2)nc2c1cnn2-c1ccccc1	-11.0	4.9	i	3.7	13.4	·
CC(C)C1Cc2c(sc3ncnc(NN)c23)CO1 (centres undefined)	-3.9	-7.6	i	-1.3	3.0	·
COc1ccc(-n2cc(CNC3CCN(C)CC3)c(-c3cccc(F)c3)n2)cc1	-0.1	-3.6	?	93.4*	-1.8	-13.6	MPTP abs DR=7.04*;MPTP counter DR=>80
O=C(COC(=O)c1ccc(Cl)c(S(=O)(=O)N2CCCCC2)c1)NCC1CCCO1 (centres undefined)	-0.9	-1.8	i	-0.8	-4.2	·
